# Screening results: PubChem, National Center for Advancing Translational Sciences (NCATS)
# NS1 function inh – qHTS Assay for Inhibitors of Influenza NS1 Protein Function | 270,000 tested, 0.4% active | Potency, µM (top dose mostly 46.1 µM), for the others: top-dose activity, positive = more growth | AID 2326, 2010; also: potency is read from the fitted curve at half-maximal effect; actives are rising curves; nearly all actives have a fitted effect of over 50% in size
#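 Compounds were scored for reversing the slow growth caused by influenza A NS1 in S. cerevisiae, measured by optical density at 600 nm. Assay medium contained 2% galactose at pH 6.0; NS1-free yeast of the same strain were the positive control.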
# CHX counter – Cycloheximide Counterscreen for Small Molecule Inhibitors of Shiga Toxin; cell reporter, cycloheximide protein synthesis inhibition counterscreen; 300,000 tested, 12% active; max response, %; AID 2314, 2010; in the data active = max response mostly above about 13%, no sharp cut-off; inactive = mostly below about 14%; also: read at 38.3 µM for the half of the compounds with a filed dose; 0% is about no effect
# Pf growth 96h – Primary qHTS for delayed death inhibitors of the malarial parasite plastid, 96 hour incubation. 320,000 tested, 6.9% active. Potency, µM (top dose mostly 28.7 µM), without a hit: at the highest dose activity change, negative = inhibition, actives largely listed as inhibitors. P. falciparum luciferase reporter growth, 96 h; active = well fitted inhibition curve with a large enough effect; inconclusive = small, poorly fitted or top-dose-only effect, or another doubt; inactive = no such curve, though single readings can be large or run the other way; also: potency is read from the fitted curve at half-maximal effect; % is scaled to controls: 0 for no effect and ±100 for the full control effect
#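 P. falciparum expressing integrated firefly luciferase, in erythrocytes at 2% hematocrit, 0.05% parasitemia, incubated with compounds 96 h at 37 C, 5% CO2. Growth inhibition read as loss of luminescence; two-generation exposure targets delayed-death apicoplast inhibitors.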
# SARS PLP yeast – qHTS of Yeast-based Assay for SARS-CoV PLP | 330,000 tested, 0.19% active | S. cerevisiae expressing SARS-CoV PLpro, growth rescue | Potency, µM (titrated, usually from 32.9 µM), inactives show at the highest dose activity, positive = growth rescue, usual class: activators; also: potency is read from the fitted curve at half-maximal effect; 0% is about no effect; nearly all actives have a fitted effect of over 55% in size
# Pf growth 48h – Primary qHTS for delayed death inhibitors of the malarial parasite plastid, 48 hour incubation; P. falciparum luciferase growth in erythrocytes, 48 h; 310,000 tested, 5.9% active; AID 504832, 2011; Potency, µM (series often up to 28.7 µM), inactives show top-dose activity change, negative = inhibition, actives largely listed as inhibitors; active = well fitted inhibition curve with a large enough effect; inconclusive = small, poorly fitted or top-dose-only effect, or another doubt; inactive = no such curve, though single readings can be large or run the other way; also: potency is read from the fitted curve at half-maximal effect; % is scaled to controls: 0 for no effect and ±100 for the full control effect
#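 Read-out is firefly luciferase luminescence from an integrated reporter in P. falciparum, so falling signal marks reduced parasite growth. Infected erythrocytes were at 2% hematocrit and 0.1% parasitemia (final) in Albumax-supplemented RPMI 1640.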
# Shiga toxin inh – A qHTS for Small Molecule Inhibitors of Shiga Toxin. Vero cells, Shiga toxin protein synthesis inhibition reporter. inhibition, % at 38.7 µM. 290,000 tested, 9.2% active; in the data active = inhibition mostly above about 28%, no sharp cut-off; inactive = mostly below about 43%; also: 0% is about no effect
# An asterisk follows results filed as active; ? = inconclusive; . = no result shown; + = active, no number. An excerpt weighted towards active compounds, which were near 21% of everything screened. Unless noted, calls follow the shape of the full dose curve.
SMILES,NS1 function inh,CHX counter,Pf growth 96h,SARS PLP yeast,Pf growth 48h,Shiga toxin inh
Cc1ccc(NC(=O)CN2C(=O)N/C(=C/c3ccccc3OCc3cccc(C(=O)O)c3)C2=O)cc1,-0.7%,43.2*,-1.1%,1.0%,64.8%,47.6*
COc1cccc2c3c(c(=O)[nH]c12)CCC(C)(C)O3,-14.3%,13.2*,.,-8.1%,10.0%,36.3
O=C1c2ccccc2C(=O)N1CC(=O)N1c2ccccc2Sc2ccc(C(F)(F)F)cc21,-0.1%,-2.1,-0.8%,-38.7%,9.0%,7.1
COC(=O)c1sc(NC(=O)COc2ccc(C)cc2)nc1C,-17.7%,-1.0,24.9%,-11.5%,.,-5.2
CC(NC(=O)C1CCN(S(=O)(=O)N2CCCCCC2)CC1)c1ccccc1 (configuration not stated),-7.1%,16.5*,.,2.9%,-29.7%,-6.8
NCc1oc(-c2ccccc2)cc1C(=O)O,.,-3.1,10.1%,-2.2%,12.7%,-18.3
O=c1c2ccccc2sn1-c1ccc(S(=O)(=O)N2CCCCC2)cc1,-10.0%,.,.,.,.,.
O=C(NC1CCCCC1)N(Cc1ccc(F)cc1)Cc1nc2ccccc2c(=O)[nH]1,-16.5%,-1.3,37.9%,-2.7%,10.4µM*,-12.6
CCOc1ccc(NC(=O)CN2CCN(Cc3c(F)cccc3F)CC2)cc1,-3.5%,-2.9,0.0%,1.3%,-4.6%,-3.0
COc1ccc(-c2[nH]nc3c2C(c2ccccc2OC(=O)N2CCOCC2)C(C#N)=C(N)O3)cc1 (configuration not stated),-71.9%,-2.4,29.7%,-0.1%,?,14.5
Cc1ccccc1OCC(=O)Nc1cc(S(=O)(=O)N2CCCCC2)ccc1N1CCN(C)CC1,-7.0%,-1.9,?,-0.4%,4.0%,-8.9
COc1ccc(-c2c(C#Cc3ccsc3)c3cc(-c4ccc(C(N)=O)cc4)ccc3n2C)cc1,.,.,.,4.8%,.,.
COc1cc(C(=O)O)nc2ccc([N+](=O)[O-])cc12,.,-4.4,43.7%,5.6%,0.1%,-10.3
Cc1nn(CCC#N)c(NC(=O)c2ccc(Cl)cc2)c1P(=O)(Nc1ccc([N+](=O)[O-])cc1)N1CCOCC1 (configuration not stated),-5.3%,-2.9,.,-2.1%,-13.4%,-23.5
Cc1ccc(N/C=C2\CCCCC2=O)nc1,0.7%,57.8*,?,0.3%,0.0%,106.8*
CCOc1ccccc1NC(=O)CCn1c(=O)oc2ccccc21,-16.1%,-1.6,6.57µM*,1.6%,13.2%,-6.7
CCOc1ccc(NC(=O)CN(C)C(=O)Cc2c[nH]c3ccccc23)cc1OCC,.,.,?,0.8%,?,.
Cc1ccc(S(=O)(=O)N2CCC(C(=O)NCC3CC3)CC2)cc1,-8.0%,2.3,0.0%,0.9%,5.86µM*,-12.2
COc1cc(/C=N/OCC(=O)NC2CCS(=O)(=O)C2)ccc1OC(F)F (configuration not stated),.,3.8,?,1.2%,6.6%,29.6
CC1CCN(C(=O)C2CCCN(S(=O)(=O)c3cccc4nsnc34)C2)CC1 (configuration not stated),9.3%,-2.0,-29.3%,.,5.3%,-3.8
Cc1ccc(OCC(=O)Nc2ccc(F)cc2)c([N+](=O)[O-])n1,5.8%,56.4*,314.5%,-1.8%,347.8%,+
O=C(O)C(CCCCN1C(=O)c2ccccc2C1=O)N1C(=O)c2ccccc2C1=O (configuration not stated),6.8%,4.2,10.4µM*,1.9%,31.3%,-10.7
CCc1cccc2c(/C=N/NC(=O)c3cccc(S(=O)(=O)Nc4ccccc4Cl)c3)c[nH]c12,?,-3.8,47.4%,-7.8%,2.1%,-3.7
Cc1c(Cl)cccc1NC(=O)COC(=O)c1ccc(CN2CCCC2=O)cc1,.,.,-6.2%,3.4%,-2.3%,.
C#Cc1ccc([C@@H]2C=C(C(=O)OCC=C)O[C@H](OCC)[C@H]2CCCO)cc1,2.3%,-1.3,2.33µM*,0.1%,?,-10.2
SMILES,NS1 function inh,CHX counter,Pf growth 96h,SARS PLP yeast,Pf growth 48h,Shiga toxin inh
Cc1cnc(NC(=O)CSc2nnc(C)n2N)s1,21.0%,-2.0,10.9%,8.9%,14.5%,10.7
Cc1cc(C(=O)NCc2cccs2)nn1C,1.5%,2.2,4.1%,1.2%,24.8%,-3.3
CC1=C(/C=C/C(C)=C/C=C/C(C)=C/CO)C(C)(C)CCC1,.,.,10.7µM*,.,?,.
COc1cccc(CC(NC(C)=O)C(=O)NC2CCN(c3c(Cc4ccccc4)c(C)nc4ncnn34)CC2)c1 (configuration not stated),2.3%,0.6,10.4µM*,23.0%,3.7µM*,9.3
Cc1ccc(S(=O)(=O)N2CCC(C(=O)NCC3CCCCC3)CC2)cc1,2.4%,-5.4,?,11.1%,-30.0%,-1.8
COc1ccc(CNC(=O)C2CSC(c3ccc(OC)cc3)N2C(C)=O)cc1 (configuration not stated),-37.0%,3.1,-42.4%,-4.6%,.,-6.5
O=C(CNC(=O)c1ccc2c(c1)OCO2)N/N=C/c1cc(Br)ccc1O,9.3%,-1.4,30.0%,0.4%,11.9%,-19.3
Cc1cc(C(C)(C)C)cc(C)c1C[n+]1ccc2ccccc2c1,-3.9%,-9.5,1.31µM*,0.0%,1.17µM*,-6.3
CCN1CCN(c2ccc(S(=O)(=O)N3CCCCC3)cc2NC(=O)COc2ccc(F)cc2Cl)CC1,-2.5%,-2.7,?,-1.1%,7.38µM*,-7.6
Cc1cnc(NC(=O)COc2ccccc2)s1,-3.2%,59.0*,235.1%,0.6%,145.8%,110.2*
CCS(=O)(=O)N1CCC(C(=O)NCc2ccc(OC)cc2)CC1,.,-1.9,5.86µM*,-1.0%,14.2%,16.9
Cn1cnc2c1c(=O)n(CC(O)CO)c(=O)n2C (configuration not stated),-3.2%,-9.1,-10.9%,6.0%,-7.8%,-21.0
O=C(Cc1ccc(Cl)c(Cl)c1)OCCN1CCCC1,-9.4%,.,.,.,.,.
CCN1C(=O)/C(=C\c2ccc(-c3cccc(C(=O)OC)c3)o2)SC1=Nc1ccc(C(=O)O)cc1,16.3%,-3.6,?,-5.5%,?,-4.5
COC(=O)c1sc(NC(=O)COc2ccccc2)nc1C,-19.7%,23.0*,?,-2.4%,.,27.8
COCCN(CCOC)C(=O)CCn1c(=O)oc2ccccc21,1.8%,-1.1,1.17µM*,-7.7%,-11.5%,2.1
CCn1c(O)c(C=NC2CCCC(C)C2C)sc1=S (configuration not stated),-4.7%,50.6*,?,-0.8%,-7.0%,109.8*
Cc1cnc(NC(=O)CSc2ccccc2)s1,-7.2%,30.0*,.,-8.4%,84.4%,40.6
COCCNC(=O)CCn1c(=O)oc2ccccc21,-0.8%,12.9,10.5%,4.5%,12.6%,-3.2
Cc1cccc2nc(CSc3ncccc3C(=O)O)cn12,.,-2.9,15.1%,1.2%,-2.5%,-3.9
CC(=O)Nc1cccc(C(=O)/C=C/c2ccc[nH]2)c1,-3.9%,26.4*,22.1%,-0.9%,39.0%,53.6*
